Screening data (PubChem BioAssay)
GLP-1R inv ag – qHTS of GLP-1 Receptor Inverse Agonists (Inhibition Mode). 410,000 compounds, 1.6% hits. HEK293 GLP-1R CRE-luciferase, luminescence, 24 h; GLP-1R form is constitutively active. Glucagon-like peptide 1 receptor (Homo sapiens), P43220. Potency, µM (doses to about 38.3 µM), inactives show top-dose activity change, negative = inhibition, usual class: inhibitors. AID 624417, 2012; also: % is scaled to controls: 0 for no effect and ±100 for the full control effect; nearly all actives have a fitted effect of over 55% in size
Target sequence (P43220 whole entry, looked up): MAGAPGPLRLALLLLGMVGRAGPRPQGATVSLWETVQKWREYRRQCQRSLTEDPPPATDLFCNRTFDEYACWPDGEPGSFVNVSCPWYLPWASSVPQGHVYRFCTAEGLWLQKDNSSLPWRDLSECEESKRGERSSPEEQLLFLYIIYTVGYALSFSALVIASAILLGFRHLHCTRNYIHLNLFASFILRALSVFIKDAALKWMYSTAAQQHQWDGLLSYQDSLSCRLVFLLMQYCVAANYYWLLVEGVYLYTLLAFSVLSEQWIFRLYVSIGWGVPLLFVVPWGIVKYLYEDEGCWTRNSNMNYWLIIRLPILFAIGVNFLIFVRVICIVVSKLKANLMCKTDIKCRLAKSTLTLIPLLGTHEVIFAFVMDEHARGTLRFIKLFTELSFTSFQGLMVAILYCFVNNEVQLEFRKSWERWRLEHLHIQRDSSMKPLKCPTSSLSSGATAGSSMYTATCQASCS
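Seeding at 200 cells/uL, 12 h culture, 24 hr compound treatment, then luciferase reagent and a luminescence read; cells are HEK293 stably expressing a constitutively active GLP-1R plus cAMP-responsive luciferase.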
HepG2 viability – qHTS for Inhibitors of TGF-b: Cytotox Counterscreen; HepG2 CAGA-GFP viability, ATP luminescence, 18 h; AID 588856, 2011; Potency, µM (titrated, usually from 46.1 µM), for inactives: top-dose activity change, negative = cytotoxicity, usual class: cytotoxic; 410,000 compounds, 0.76% hits
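CellTiter-Glo luminescence gave cytotoxicity after 18 hours at 37 degrees C. The cells were HepG2 CAGA-GFP in 1% FBS DMEM, stimulated with 500 pg/mL TGF-beta after compound addition. %Activity was normalised to no-cell wells (complete cell-killing) and DMSO (no toxicity), and curves were fitted and classified.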
ATXN viability – Viability Counterscreen for Primary qHTS for Inhibitors of ATXN expression; 400,000 compounds, 0.49% hits; Potency, µM (titrated, usually from 56.7 µM), most hits filed as cytotoxic; S2 cells (HEK-293 line with an ATXN2-luciferase reporter) viability, CellTiter-Fluor protease fluorescence, 24 h; also: nearly all actives have a fitted effect of over 40% in size
ATXN2 expr inh – Primary qHTS for Inhibitors of ATXN expression; HEK-293 ATXN2-luciferase reporter, luminescence, 24 h; Potency, µM (series often up to 57 µM), for the others: at the top dose activity change, negative = inhibition, most hits filed as inhibitors; 360,000 compounds, 0.72% hits; also: % is scaled to controls: 0 for no effect and ±100 for the full control effect; nearly all actives have a fitted effect of over 55% in size
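qHTS (up to 57 uM final) was run with 24 h compound exposure of reporter cells at 37 °C. Each well was multiplexed: SteadyGlo luminescence measured ATXN2-luciferase expression after a fluorogenic Gly-Phe-AFC viability readout (25 uM final).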
TGFb inhibitor – qHTS for Inhibitors of TGF-b | HepG2 CAGA-GFP TGF-b/SMAD3 reporter, GFP fluorescence, 18 h; TGF-beta stimulated, 500 pg/mL final | Potency, µM (titrated, usually from 46.1 µM), inactives show top-dose activity, negative = inhibition, usual class: inhibitors | 410,000 compounds, 1.2% hits | AID 588855, 2011; also: % is scaled to controls: 0 for no effect and ±100 for the full control effect; nearly all actives have a fitted effect of over 65% in size
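Smad-responsive CAGA-GFP expression was quantified in HEPG2 cells exposed to compounds and 500 pg/mL final TGF-beta for 18 h at 37 degrees C; unstimulated wells defined full inhibition.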
GLP-1R agonist – qHTS of GLP-1 Receptor Agonists; Glucagon-like peptide 1 receptor (Homo sapiens), P43220; HEK293 GLP-1R CRE-luciferase, luminescence, 4-6 h; cells express a hypersensitive GLP-1R form; Potency, µM (highest dose often 45.6 µM), for the others: at the top dose activation, hits mostly activators; 380,000 compounds, 0.007% hits; AID 624172, 2012; also: % of control where 0% means no effect
* marks the source's active call; other numbers are inactive results; i = inactive; ? = inconclusive; · = no result shown; ! = not confirmed by another sample. This is a sample that favours compounds with a hit; in the whole collection about 3.7% have one here. Calls follow the shape of the dose curve; as a rule, active = well fitted curve in the direction sought with a large enough effect; inconclusive = small, poorly fitted or top-dose-only effect, or another doubt; inactive = no such curve, though single readings can be large; an effect the other way counts as inactive or inconclusive. Potency is read from the fitted curve at half-maximal effect.

SMILES	GLP-1R inv ag	HepG2 viability	ATXN viability	ATXN2 expr inh	TGFb inhibitor	GLP-1R agonist
CCC(=O)Oc1ccc2c(c1)CC[C@@H]1[C@@H]2CC[C@]2(C)[C@@H](OC(=O)CC)CC[C@@H]12	·	·	i	·	·	·
CC(=O)c1ccc(NC(=O)c2noc3c2CCC3)cc1	?	-8%	i	4µM*	0%	-2%
CCOC(=O)/C(=N\Nc1ccc(Br)cc1)N1CCN(c2ccccc2OC)CC1	2.2µM*	-12%	i	-2%	2%	1%
CC(C)(C)C1=NN(C(=O)c2ccccc2)C(O)(C(C)(C)C)C1 (stereo not drawn)	?	-2%	i	4%	0%	6%
Cc1cc2oc(=O)c(CC(=O)NCCc3ccccc3)c(C)c2c2occ(C(C)(C)C)c12	10µM*	-24%	·	·	?	·
CC(C)=CC(=O)Oc1ccc(C(=O)N(C)c2ccccc2I)cc1	·	0%	·	·	5%	·
O=C(CCN1CCN(C(=O)OCc2cc(Cl)cc(Cl)c2)CC1)c1ccc2[nH]c(=O)oc2c1	·	·	·	6%	·	·
COc1ccc(C2=C(Nc3ccc(Br)c(C)c3)c3ccccc3C2=O)cc1	?	-38%	?	-16%	14µM*	·
O=C(CCCN1C(=O)/C(=C/c2ccccc2Cl)SC1=S)NNC(=O)c1ccc(Cl)cc1Cl	22%	-2%	i	2.5µM*	-2%	-3%
CCN(CC)CCNC(=O)c1ccc2c(c1)sc1nc(-c3ccc(F)cc3)cn12	?	16µM*	·	·	11µM*	·
COc1ccc(-c2cc3nc(NCCCN(C)C)n(C)c(=O)c3s2)cc1OC	-8%	11%	i	-10%	12%	-1%
Cc1ccc(C)c(OCC(=O)Nc2ccc3c(c2)OCO3)c1C	7.9µM*	-14%	i	1%	-2%	7%
Cc1ccc(CN(Cc2ccco2)C(=O)COc2cccc(C)c2C)o1	11µM*	-58%	·	·	-19%	·
C=CCn1c(SCC(=O)c2[nH]c(C)c(C(=O)OCC)c2C)nc2scc(-c3ccc(OC)c(OC)c3)c2c1=O	32%	-15%	·	28µM*	?	10%
O=C(NCCCN1CCCCC1)c1ccc2c(c1)sc1nc(-c3ccc(F)cc3)cn12	-5%	-51%	i	?	?	·
O=C(c1cccs1)N(Cc1ccco1)c1ccc(O)cc1	·	1%	·	·	13%	·
CCOc1ccccc1C(=O)Nc1cc(Cl)ccc1O	7.1µM*	-40%	?	?	?	0%
COc1cccc(CNC(=O)CN2C(=O)COc3ccc(S(=O)(=O)Nc4ccccc4)cc32)c1	-16%	-7%	i	-14%	-7%	-1%
Cc1cc2ccc(Cl)nc2nc1C	·	1%	·	·	0%	·
CCOc1ccc(CNC(=O)CCC(=O)N2CC3CCCN3c3ccccc32)cc1 (stereo not drawn)	-18%	-7%	i	-4%	-17%	·
CC(C)(C)C(=O)Nc1ccc(Sc2ccc([N+](=O)[O-])cc2)cc1	?	-11%	?	?	?	-38%
CNc1ccc(/C=C2\COc3ccccc3C2=O)cc1[N+](=O)[O-]	10%	6%	i	43%	16%	14%
Cc1nc2scc(C)n2c(=O)c1S(=O)(=O)Nc1cccc(O)c1	5%	-16%	i	6%	-5%	·
CN(c1cccc(NC(=O)CN(c2cccc(Cl)c2)S(=O)(=O)c2ccc(Cl)cc2)c1)S(C)(=O)=O	7.9µM*	-16%	i	-17%	?	3%
CCC1CCCCN1S(=O)(=O)c1cc(C(=O)Nc2ccc(C)c(F)c2)ccc1F (stereo not drawn)	10µM*	-14%	·	·	11µM*	·
SMILES	GLP-1R inv ag	HepG2 viability	ATXN viability	ATXN2 expr inh	TGFb inhibitor	GLP-1R agonist
O=C(c1cnn2ccccc12)N1CCN(C2CCCCC2)CC1	13%	-12%	i	38%	-7%	13%
Cc1ccc(Cc2c(-c3ccco3)nc3ccc(Br)cn23)cc1	11%	-60%	?	25%	?	1%
CC1=C(C(=O)OC2CCCCCC2)C(c2ccccc2Cl)CC(=O)N1 (stereo not drawn)	15%	-35%	i	0%	?	-3%
CCC1CCc2sc(C(=O)N(C)CC(=O)Nc3ccc(OC)cc3)cc2C1 (stereo not drawn)	10µM*	-1%	i	-8%	-25%	14%
CC[N+](C)(C)c1ccc(/C=C/c2ccc3ccccc3n2)cc1	·	-56%	·	·	6.3µM*	·
CCN(CC)CCCCN1c2ccccc2Sc2ccccc21	5µM*	-83%	?	?	?	-2%
COc1ccc(C(CNC(=O)c2cc(S(=O)(=O)N3CCN(c4ccccc4)CC3)ccc2Cl)N(C)C)cc1 (stereo not drawn)	10µM*	-42%	?	·	?	-2%
CC(=O)c1cccc(Oc2cc(NN3CCCCC3)c([N+](=O)[O-])cc2[N+](=O)[O-])c1	10µM*	-19%	?	0%	?	18%
CCN(C(=O)c1cnc(N2CCN(c3ncccn3)CC2)c2ccccc12)c1cccc(Cl)c1	10µM*	-38%	?	-33%	?	-4%
COc1cc(CCC(=O)NCc2ccc3c(c2)CCN3C(=O)c2ccc(F)cc2)cc(OC)c1OC	12%	-21%	·	·	?	·
CCN(CC)S(=O)(=O)c1cccc(C(=O)N[C@H](C(=O)NCc2ccccc2F)C(C)C)c1	?	-14%	i	4%	-2%	-1%
Cn1nccc1C(=O)NCC1CCC2(CCN(Cc3cccc4ncccc34)CC2)O1 (stereo not drawn)	·	·	i	·	·	·
Cc1ccc(C)c(CS(=O)(=O)c2cn(CC(=O)N(C(C)C)C(C)C)c3ccccc23)c1	-10%	-26%	·	·	0%	·
Cc1ccc(C)c(CN2CCC(CNC(=O)Nc3ccc(Br)cc3F)CC2)c1	7.1µM*	-84%	?	20µM*!	?	10%
Cc1ccc(N2C(=O)N3[C@H](c4ccc(F)cc4)[C@@H]4C(=O)N(C5CCCCC5)C(=O)[C@@H]4[C@]3(C)C2=O)cc1	10µM*	4%	?	-13%	0%	-3%
CCCCC1=NN(C(=O)c2ccncc2)C(O)(C(F)(F)F)C1 (stereo not drawn)	?	-4%	i	-24%	-16%	4%
O=C1[C@H](Cc2ccccc2)NC/C=C\C[C@H](c2ccco2)N1Cc1ccccc1	·	1%	·	·	-8%	·
CC(=O)CS(=O)(=O)c1ccc(Oc2ccc(S(=O)(=O)CC(C)=O)cc2)cc1	2%	4%	?	-23%	20%	-3%
CCCc1n[nH]c(=S)n1Cc1ccco1	15%	-18%	i	·	-6%	-2%
COc1cc(Nc2ccccn2)cc(C(=O)Nc2cccc(C(F)(F)F)c2)c1	11µM*	-54%	·	?	?	2%
Oc1ccccc1CNCCCNCc1ccccc1O	8.9µM*	-48%	?	-37%	-7%	-3%
